# According to PMC5540273 (PLoS ONE, 2017):
# Key:
# Details in all cases: concentration: 1 μM, replicates: in singlicate; n = 1
# [1] = test system: ADCK4
# [2] = test system: AKT1
# [3] = test system: AKT2
# [4] = test system: AKT3
# [5] = test system: ALK
# [6] = test system: T1, AMPK-alpha1
# T1 construct: gene PRKAA1
# [7] = test system: T2, AMPK-alpha2
# T2 construct: gene PRKAA2
# [8] = test system: ANKK1
# [9] = test system: T3, ARK5
# T3 construct: gene NUAK1
# [10] = test system: T4, ASK1
# T4 construct: gene MAP3K5
# 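Further: KINOMEscan kinase panel screen.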
SMILES,%Inh [1] [%],%Inh [2] [%],%Inh [3] [%],%Inh [4] [%],%Inh [5] [%],%Inh [6] [%],%Inh [7] [%],%Inh [8] [%],%Inh [9] [%],%Inh [10] [%]
CN(c1ccc(NC(=O)Nc2cccc(Cl)c2)cc1)c1ccnc(N)n1.Cl [GW830707],6,23,3,12,0,0,18,0,0,2
CN1CCN(Cc2ccc(NC(=O)Nc3ccc(N(C)c4ccnc(Nc5ccc(CS(C)(=O)=O)cc5)n4)cc3)cc2)CC1.Cl [GW827654],34,0,0,0,47,34,34,80,8,0
COc1ccc(C2=C(Nc3cccc(O)c3)C(=O)NC2=O)cc1 [SB-390766],9,0,12,0,73,100,10,32,0,35
CN(c1ccc(NC(=O)N2CCN(CCCN3CCOCC3)CC2)cc1)c1ccnc(Nc2ccc(CS(C)(=O)=O)cc2)n1.Cl [GW830899],5,0,0,0,0,0,12,0,0,0
NCCC(NC(=O)c1cc(Br)c(-c2ccnc3[nH]ccc23)s1)c1ccccc1.O=C(O)C(F)(F)F.O=C(O)C(F)(F)F (stereo not shown) [GSK1307810],60,91.6,52,87,50,52,34,0,18,15
Cl.N#CCc1ccc(Nc2nccc(Nc3ccc(Oc4ccccc4)cc3)n2)cc1 [GW639905],72,0,4,0,40,0,0,98.9,0,0
CN(C)CCOc1ccc(-c2cc(-c3ccc(Cl)c(O)c3)c(-c3ccncc3)[nH]2)cc1.Cl.Cl [SB-684387],21,0,0,55,18,0,11,8,1,15
CN(c1ccc(F)c(NC(=O)c2cccc(OC(C)(C)C#N)c2Cl)c1)c1ccc2nc(NC(=O)C3CC3)sc2n1,0,2,4,0,46,0,0,0,0,0
Cc1cc(-c2ccnc(Nc3cccc(C#N)c3)n2)cc(C)c1O [GSK1440913],72,0,0,0,7,17,32,9,23,0
COc1cc(Nc2nccc(N3CCC(NC(=O)Nc4ccc5c(c4)OCO5)C3)n2)cc(OC)c1OC (stereo not shown) [GSK1379766],69,0,2,0,63,2,10,36,24,4
Cl.Cl.NC(CNC(=O)c1cc(Br)c(-c2ccnc3[nH]ccc23)s1)c1ccccc1 (stereo not shown) [GSK1322949],76,66,15,88,59,73,46,38,0,0
COc1cccc(C2=C(Nc3cccc(O)c3)C(=O)NC2=O)c1 [SB-390771],32,0,7,0,4,16,3,0,12,7
COc1cc(Nc2nccc(N3CCC(NS(=O)(=O)c4ccc(NC(C)=O)cc4)CC3)n2)cc(OC)c1OC [GSK1379825],96.2,0,15,0,32,17,50,0,43,0
